This note sets out measurements from PubChem BioAssay AID720690 (Broad Institute, 2013).

Potency and affinity values are given separately. A number with no mark means an inactive call.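 Rule for the calls: active = every repeat run showing a signal drop whose fitted half-maximal concentration is at most twice the top tested concentration; inconclusive = repeat runs disagree, or flat partial drop, or poor fit; inactive = the rest.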

A short description of this assay: general mammalian cell viability loss – activator set, cherry-pick, cytotoxicity control for miR-122 modulator project, dose response (AID 720690).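 Note: 0% = neutral control wells and -100% = MG132 cytotoxic control wells.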 The conditions noted are these: HEK293T viability, CellTiter-Glo luminescence, 48 h; series mostly up to 26 µM; activity change, negative = cytotoxicity: at the top concentration. A general note: Cellular ATP, detected with luciferase, serves as a proxy for viable cell number.
Take `CCCNC(=O)Nc1ccc2c(c1)C(=O)N(C)[C@@H]1CC[C@H](CC(=O)O)O[C@H]1CO2`: the “activity change, negative = cytotoxicity” value is 3.13%.

On to `CNC(=O)C[C@@H]1CC[C@@H]2[C@@H](COc3ccc(NC(=O)NC(C)C)cc3C(=O)N2C)O1`, for which the “activity change, negative = cytotoxicity” value is -2.47%.

Turning to `C/C=C/c1ccc2c(c1)O[C@H](CN(C)C(=O)NCCC)[C@H](C)CN([C@@H](C)CO)S2(=O)=O`, the “activity change, negative = cytotoxicity” value was 1.6%.

As for `CCNC(=O)C[C@H]1CC[C@@H]2[C@@H](COc3ccc(NC(=O)c4cccc(C(F)(F)F)c4)cc3C(=O)N2C)O1`, the “activity change, negative = cytotoxicity” value is -8.55%.

Take `CC(=O)Nc1ccc2c(c1)C(=O)N(C)[C@@H]1CC[C@H](CC(=O)NCCCN3CCOCC3)O[C@@H]1CO2`: the “activity change, negative = cytotoxicity” value was 3.3% [at 23.5 µM].

Turning to `Cc1cc(C(F)F)n2ncc(C(=O)NCCc3ccccc3Cl)c2n1`, the “activity change, negative = cytotoxicity” value was -0.237%.

For `COc1ccccc1C#Cc1ccc([C@H]2[C@@H](CO)N3CCCCN(CCC(F)(F)F)C[C@H]23)cc1`, the “activity change, negative = cytotoxicity” value is -32.3% [at 23.5 µM].

Turning to `Cc1ccc(-c2noc(CCC(=O)Nc3ccccc3C)n2)cc1`, the “activity change, negative = cytotoxicity” value is 1.33%.

As for `CC(C)C(=O)Nc1ccc2c(c1)C(=O)N(C)[C@@H]1CC[C@H](CC(=O)O)O[C@H]1CO2`, the “activity change, negative = cytotoxicity” value is 7.7%.

Take `O=C(Nc1ccc(F)cc1)N1C[C@@H]2[C@H](c3ccccc31)[C@H](CO)N2C(=O)Cc1ccccc1`: the “activity change, negative = cytotoxicity” value was 3.89% [at 23.5 µM].

Take `CC(C)Oc1ccc(CNCCC2(C(C)C)CCOC(C)(C)C2)cc1` (centres undefined): the “activity change, negative = cytotoxicity” value was 12%.

Consider `CCNC(=O)C[C@@H]1CC[C@H]2[C@@H](COc3ccc(NC(=O)c4ccc(C(F)(F)F)cc4)cc3C(=O)N2C)O1`, for which the “activity change, negative = cytotoxicity” value was -6.62% [at 23.5 µM].

For the compound `CN1C(=O)c2cc(NC(=O)c3cccs3)ccc2OC[C@@H]2O[C@H](CC(=O)NCC(F)(F)F)CC[C@H]21`, the “activity change, negative = cytotoxicity” value is -2.83%.

Turning to `COc1ccc(-c2cn3c(C)c(C(=O)Nc4cccc(NC(C)=O)c4)sc3n2)cc1`, the “activity change, negative = cytotoxicity” value is 39.5%.

As for `C[C@@H]1CN([C@@H](C)CO)S(=O)(=O)c2ccc(C#Cc3ccncc3)cc2O[C@@H]1CN(C)C(=O)Nc1ccc2c(c1)OCO2`, the “activity change, negative = cytotoxicity” value was -19.2%.

With `CCN(C[C@H]1[C@@H](c2ccccc2)[C@@H](CO)N1C(=O)COC)S(C)(=O)=O`, the “activity change, negative = cytotoxicity” value was -9.87%.

With `CNC(=O)C[C@@H]1CC[C@H]2[C@@H](COc3ccc(NC(=O)NC(C)C)cc3C(=O)N2C)O1`, the “activity change, negative = cytotoxicity” value is -0.66% [at 23.5 µM].

For the compound `Cc1c(CC(=O)NCCCC(=O)O)c(=O)oc2cc3occ(-c4ccccc4)c3cc12`, the “activity change, negative = cytotoxicity” value is 3.83%.

On to `CCOc1ccc2nc(NS(=O)(=O)c3cccs3)sc2c1`, for which the “activity change, negative = cytotoxicity” value was 4.68%.

As to `CNC(=O)C[C@H]1CC[C@H]2[C@H](COc3ccc(NC(=O)c4cccc(F)c4)cc3C(=O)N2C)O1`, the “activity change, negative = cytotoxicity” value was -2.89%.

For `CNC(=O)C[C@H]1CC[C@@H]2[C@H](COc3ccc(NC(=O)NC(C)C)cc3C(=O)N2C)O1`, the “activity change, negative = cytotoxicity” value was -2.56% [at 23.5 µM].

With `COc1cc(-c2nnc(-c3ccco3)o2)ccc1OCc1ccccc1`, the “activity change, negative = cytotoxicity” value was -1.14%.

`CCCNC(=O)C[C@@H]1CC[C@@H]2[C@H](COc3ccc(NC(=O)c4cc(F)cc(F)c4)cc3C(=O)N2C)O1`: the “activity change, negative = cytotoxicity” value is -1.09%.

With `COc1cc(N)c(Cl)cc1NC(=O)c1ccccc1`, the “activity change, negative = cytotoxicity” value was -16.9%.

Regarding `NS(=O)(=O)c1ccc(Nc2nc(-c3cccnc3)cs2)cc1`, the “activity change, negative = cytotoxicity” value is -0.393%.

`CC(=O)c1cccc(S(=O)(=O)NCC2CCCCC2)c1`: the “activity change, negative = cytotoxicity” value was 14.5%.

For the compound `CCCNC(=O)N1C[C@@H]2[C@H](c3ccccc31)[C@@H](CO)N2Cc1cc(F)ccc1F`, the “activity change, negative = cytotoxicity” value was -7.29% [at 23.5 µM].

In the case of `C/C=C/c1ccc([C@@H]2[C@H](CO)N(Cc3ccccn3)[C@H]2CNC(=O)CC)cc1`, the “activity change, negative = cytotoxicity” value was 10.8%.

`COc1ccccc1NC(=O)Nc1ccc2c(c1)C(=O)N(C)[C@H]1CC[C@H](CC(=O)Nc3ccc4c(c3)COC4)O[C@@H]1CO2`: the “activity change, negative = cytotoxicity” value is 5.52%.

As to `C/C=C/c1ccc([C@@H]2[C@@H](CNC(=O)CC)N(Cc3ccccn3)[C@H]2CO)cc1`, the “activity change, negative = cytotoxicity” value is -6.56%.

In the case of `CC(C)C(=O)Nc1ccc2c(c1)C(=O)N(C)[C@H]1CC[C@H](CC(=O)Nc3cccc(F)c3)O[C@@H]1CO2`, the “activity change, negative = cytotoxicity” value was -0.432%.

Take `COC(=O)C[C@H]1CC[C@H]2[C@H](COc3ccc(NC(=O)c4cscn4)cc3C(=O)N2C)O1`: the “activity change, negative = cytotoxicity” value was -12.2%.

In the case of `COCCN(C[C@@H]1[C@@H](c2ccccc2)[C@H](CO)N1C(=O)C1CCC1)C(C)=O`, the “activity change, negative = cytotoxicity” value was 5.88%.

Regarding `CO[C@@H]1CN(C)C(=O)c2ccc(NS(=O)(=O)c3cccc(F)c3)cc2OC[C@@H](C)NC[C@H]1C`, the “activity change, negative = cytotoxicity” value is -2.14%.

Consider `CC(=O)Nc1ccc2c(c1)C(=O)N(C)[C@H]1CC[C@@H](CC(=O)NCc3ccc4c(c3)OCO4)O[C@@H]1CO2`, for which the “activity change, negative = cytotoxicity” value is -3.39% [at 23.5 µM].

Consider `CCOc1cc(C(=O)NC(C)COC)cc(OCC)c1OCC` (centres undefined), for which the “activity change, negative = cytotoxicity” value was 0.828%.

With `COCC(=O)N1[C@H](CO)[C@@H](c2ccccc2)[C@H]1CN(C)C(=O)c1ccncc1`, the “activity change, negative = cytotoxicity” value is -11.8%.

Consider `CCCNC(=O)C[C@@H]1CC[C@@H]2[C@@H](COc3ccc(NC(=O)Nc4ccccc4F)cc3C(=O)N2C)O1`, for which the “activity change, negative = cytotoxicity” value was 6.7%.

On to `O=C(NCC(c1cccnc1)N1CCOCC1)NC1CCCCC1` (centres undefined), for which the “activity change, negative = cytotoxicity” value is 0.711%.
